A selection: hits, their analogues and other compounds. The true share with any hit is near 6.1%.
S2 tox – Viability Counterscreen for Primary qHTS for Inhibitors of ATXN expression. S2 cells (HEK-293 line with an ATXN2-luciferase reporter) viability, CellTiter-Fluor protease fluorescence, 24 h. Potency, µM (doses to about 56.7 µM), most hits filed as cytotoxic. hit rate 0.49% among 400,000; note: nearly all actives have a fitted effect of over 40% in size
RORgamma inh – qHTS for inhibitors of ROR gamma transcriptional activity; Drosophila S2 Gal4-RORgamma UAS-luciferase reporter, 20 h; Potency, µM (series often up to 53.6 µM), for the others: at the highest dose activity change, negative = inhibition, usual class: inhibitors; hit rate 5.4% among 310,000; note: % is set by controls: 0 for no effect and ±100 for the full control effect; nearly all actives have a fitted effect of over 60% in size
Target sequence (P51450 whole entry, looked up, the tested form may be a part): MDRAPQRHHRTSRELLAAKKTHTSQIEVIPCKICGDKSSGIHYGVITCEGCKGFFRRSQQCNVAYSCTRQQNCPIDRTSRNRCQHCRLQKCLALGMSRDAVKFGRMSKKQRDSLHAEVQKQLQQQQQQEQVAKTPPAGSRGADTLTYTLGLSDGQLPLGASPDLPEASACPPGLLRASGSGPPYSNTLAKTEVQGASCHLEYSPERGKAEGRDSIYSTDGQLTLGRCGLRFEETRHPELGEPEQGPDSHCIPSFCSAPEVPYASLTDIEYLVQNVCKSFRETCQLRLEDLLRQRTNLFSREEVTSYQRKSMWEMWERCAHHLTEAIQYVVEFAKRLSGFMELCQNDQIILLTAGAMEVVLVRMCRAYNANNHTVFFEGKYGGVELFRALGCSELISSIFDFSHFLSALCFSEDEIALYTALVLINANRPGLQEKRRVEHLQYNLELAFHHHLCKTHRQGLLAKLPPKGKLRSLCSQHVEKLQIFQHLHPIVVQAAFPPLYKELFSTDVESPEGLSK
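Compounds are pin-transferred onto Drosophila Schneider cells expressing a copper-inducible Gal4–ROR gamma transactivation domain fusion. After 1 hr, copper sulfate is added to 700 uM final; luciferase is read 20 hr later.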
HepG2 viability – qHTS for Inhibitors of TGF-b: Cytotox Counterscreen | Potency, µM (highest dose often 46.1 µM), without a hit: at the top dose activity change, negative = cytotoxicity, actives largely listed as cytotoxic | hit rate 0.76% among 410,000 | HepG2 CAGA-GFP viability, ATP luminescence, 18 h
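CellTiter-Glo luminescence gave cytotoxicity after 18 hours at 37 degrees C. The cells were HepG2 CAGA-GFP in 1% FBS DMEM, stimulated with 500 pg/mL TGF-beta after compound addition. %Activity was normalised to no-cell wells (complete cell-killing) and DMSO (no toxicity), and curves were fitted and classified.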
TGFb inhibitor – qHTS for Inhibitors of TGF-b; AID 588855, 2011; Potency, µM (doses to about 46.1 µM), inactives show top-dose activity, negative = inhibition, usual class: inhibitors; hit rate 1.2% among 410,000; HepG2 CAGA-GFP TGF-b/SMAD3 reporter, GFP fluorescence, 18 h; TGF-beta stimulated, 500 pg/mL final; note: % is set by controls: 0 for no effect and ±100 for the full control effect; nearly all actives have a fitted effect of over 65% in size
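Using HEPG2 CAGA-GFP reporter cells at 1000 cells/well, we pinned test compounds, stimulated with recombinant TGF-beta (500 pg/mL final) and measured total well GFP after 18 h.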
ATXN2 expr inh – Primary qHTS for Inhibitors of ATXN expression | HEK-293 ATXN2-luciferase reporter, luminescence, 24 h | Potency, µM (titrated, usually from 57 µM), for inactives: at the top dose activity change, negative = inhibition, actives largely listed as inhibitors | hit rate 0.72% among 360,000 | AID 1745845, 2022; note: % is set by controls: 0 for no effect and ±100 for the full control effect; nearly all actives have a fitted effect of over 55% in size
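qHTS (up to 57 uM final) was run with 24 h compound exposure of reporter cells at 37 °C. Each well was multiplexed: SteadyGlo luminescence measured ATXN2-luciferase expression after a fluorogenic Gly-Phe-AFC viability readout (25 uM final).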
VP16 counter – VP16 counterscreen qHTS for inhibitors of ROR gamma transcriptional activity. hit rate 3.5% among 310,000. Potency, µM (series often up to 53.6 µM), without a hit: at the highest dose activity, negative = inhibition, most hits filed as inhibitors. Drosophila S2 Gal4-VP16 UAS-luciferase, luminescence, 20 h;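 note: Gal4-VP16 expression switched on by copper sulfate through the metallothionein promoter; % is set by controls: 0 for no effect and ±100 for the full control effect; nearly all actives have a fitted effect of over 50% in size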
* = called active by the depositor; i = inactive; ? = inconclusive; . = no result shown; [ ] = dose if it differs, or a comment. Calls come from the whole dose curve; as a rule, active = well fitted curve in the direction sought with a large enough effect; inconclusive = small, poorly fitted or top-dose-only effect, or another doubt; inactive = no such curve, though single readings can be large; an effect the other way counts as inactive or inconclusive. Potency is the fitted concentration of half-maximal effect.

SMILES	S2 tox	RORgamma inh	HepG2 viability	TGFb inhibitor	ATXN2 expr inh	VP16 counter
Cc1ccc(C2c3c(-c4ccccc4O)n[nH]c3C(=O)N2CCc2ccccc2)cc1 (centres undefined)	.	.	-95%	11µM*	.	.
Cc1ccc(NC(=O)CSc2ccc(-c3ccccn3)nn2)cc1	i	-15%	-15%	?	?	-15%
Cc1ccccc1C(=O)NNC(=O)/C=C\C(=O)O	i	3.5µM*	-3%	-2%	5%	?
CCC1CN(CCNC(=O)c2ccc(N3CCOCC3)cc2)Cc2cc(OC)ccc2O1 (centres undefined)	i	.	.	.	.	.
CN1/C(=C/C(=S)NC(=O)C2CCC2)C(C)(C)c2ccccc21	i	6.3µM*	21%	8%	8%	13µM*
Cc1ccc(C)c(SCC(=O)NNC(=O)c2csc(N3CCOCC3)n2)c1	i	8.9µM*	-5%	-1%	16%	?
Cc1ccc(NC(=S)N2CCCCC2CO)cc1C (centres undefined)	i	7.9µM*	-16%	0%	9%	?
CCOc1ccc(N2C(=O)CC(N)C2=O)cc1 (centres undefined)	i	1.1µM*	-110%	?	-2%	3.2µM*
Cc1ccc2nc(-c3ccc(NC(=O)CSCC(=O)O)cc3)sc2c1	i	11µM*	3%	1%	43%	-26%
CC(C)(C)c1ccc(-c2csc(NNC3=NCCCCC3)n2)cc1	?	13µM*	-45%	-6%	?	?
O=C(c1cncs1)N(Cc1cc2cc3c(cc2nc1N1CCOCC1)CCC3)CC1CCCO1 (centres undefined)	i	.	.	.	.	.
CC(C)(C)c1ccc(-c2cn(-c3ccc(Br)cc3)c3[n+]2CCCS3)cc1	i	7.1µM*	-21%	10µM*	-22%	7.9µM*
Cc1ccccc1CN1CCCN(CC(=O)Nc2ccc3c(c2)OCCO3)S1(=O)=O	i	.	-24%	-22%	11%	.
CCCn1c(SCC(=O)NCc2ccc(OC)cc2)n[nH]c1=O	?	-6%	-13%	5%	?	-14%
FC(F)(F)c1nc(=S)c2ccccc2[nH]1	i	-32%	-28%	-25%	-12%	0%
COCCCNc1nc(=S)[nH]c2cc(OC)c(OC)cc12	i	?	-1%	-15%	0%	3%
CC(Oc1ccc(Br)cc1)C(=O)N1CCc2ccccc21 (centres undefined)	i	12%	-25%	20%	4%	3%
C=C1C(=O)C2=CC1CCC(=O)C1(C)CCC(OC(C)=O)C(C)(C)C1CC2O (centres undefined)	.	.	-98%	2.8µM*	?	.
Cc1csc2c(N3CCC(C(=O)O)CC3)ncnc12	i	10%	-14%	-1%	.	5%
COc1ccccc1N(C)C	.	.	-32%	4%	.	.
CCCCn1nnnc1C(c1cc2ccccc2o1)N(CCN(C)C)Cc1ccccc1 (centres undefined)	.	.	.	.	32µM*	.
COc1ccccc1C(=O)Nc1nc2ccc(S(C)(=O)=O)cc2s1	?	39%	0%	6%	-15%	0%
COc1cc2[nH]c(=S)nc(NCCc3ccc(C)cc3)c2cc1OC	i	0.89µM*	-9%	-20%	-39%	6.3µM*
COc1ccccc1/C=C/c1nc2ccccc2c(=O)o1	i	.	-19%	1%	46%	.
COc1ccccc1NC(=S)N(Cc1cccnc1)Cc1ccccc1Cl	i	?	-1%	3%	-1%	1%[10 µM]
COCCCn1c(=O)c2sccc2n(Cc2ccccc2)c1=O	i	13%	-10%	-5%	2%	-8%
CC1CCN(C2=C(NS(=O)(=O)c3ccc(Cl)cc3)C(=O)c3ccccc3C2=O)CC1	i	11µM*	-1%	1%	0%	?
